Drawing on PubChem BioAssay AID1508600 (Functional Genomics Laboratory (NCATS/FGL), 2020), this text covers z-score for 108 sequences.

The campaign covered roughly 53,000 sequences. About 3,700 (7%) were called active. The entries come from a sample that favours actives as a whole. Unmarked numbers belong to inactive results.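 The calls were made as follows: active = gene knockdowns whose robust z-score for IL-1 alpha signal is at least 2 or at most -2, so actives lie on both sides; inactive = the rest.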

This assay is described as follows: Components of the Cytosolic LPS Sensing Pathway: Gene Identification via Genome-wide siRNA Screen.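 Also: robust z of the log signal after scaling to non-targeting control siRNA wells of the plate.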 The note with it: RAW264.7 macrophages, IL-1a HTRF, actives lie on both sides, screened at 100 nM (by protocol), cells primed 5 h with Pam3CSK4 first. The procedure, abridged:
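IL-1a HTRF of supernatants after 24 hour LipidA transfection of Pam3CSK4-primed (5 hours) RAW264.7 cells, 48h post-siRNA transfection (100 nM). Scores: percent of plate negative-control median, then log-based robust z-score.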
A general note: TR-FRET usually uses a lanthanide donor and a delayed reading to cut background.
For CGUGUACCAGCUACCUAAGTT against Phc2, the z-score is -1.31.
Then GGUGUUGGAUCAUGAUGUUTT against Nf2, with -2.14 (active); and GGAGUUGACCACACUGCUUTT against Smtn, with -1.09.
Then GCUCUACUGCUUCUUAGUCTT against Olfr965, with -2.4 (active); and GGACAAAGCUAUUGGGAUUTT against Olfr402, with 1.45.
The figure for GCAUUCAUACAUGUAACAGTT against Wdr70 is 0.336.
On to GGAAACCUGUUUGAUUUUGTT against Aasdhppt, for which the z-score is 0.798.
Then GGUUCACUCUGAAGACACCTT against Pkig, with 0.0516; and CCUUAAAAGUAACCACUGUTT against Slc6a6, with 2.38 (active).
Then GCCCAGAAUGCUCACUAAATT against Sln, with 0.491; and GGAAGAUAUUGCUGUUGGATT against Mbd4, with 0.823.
Take GGCACACUCACUCCUUUGATT against Mis18bp1: the z-score is 0.145.
The figure for CCCUGCUUCGUGUGCUAUUTT against C130074G19Rik is 0.499; for CCUUAAUCGCAUCAAAUUATT against Slc1a3 it is 2.35 (active).
The figure for “GGGAUUCGGUGAAGAUUUGTT against Nfe2l1” is -0.736; for GCAUUAGGAAUUCAAUUAGTT against Adamts1 it is 0.813; for GGUGCCAUCCCAAACUUUATT against Frat2 it is 0.788.
Take GAGACAAUUGUAACAUUCUTT against Olfr176: the z-score is 1.2.
The figure for GGCAACUUUGUUAUAUACATT against Ctr9 is 0.212; for GGCUCGUCAAAUCAAGUAUTT against H2bc6 it is -2.37 (active).
Then CCUAAGAUUUUGGAACAAATT against Cenpm, with -0.47; and GGAAAACAAGAGAAGGCGCTT against Pom121, with 0.361.
The figure for GGAGAAAGUCUUUGUGAACTT against Lipc is -1.1; for CGUAAACAUUUCCUUCUACTT against Dmbt1 it is -0.718.
Turning to GGAUAGUCAUCAACAGAGCTT against Psma7, the z-score was -2.42 (active).
Then GGAUACAAAUCAGGUUCUCTT against Kansl2, with 0.0399; and GGCCAAGGACAUUAUAAAUTT against Scly, with -0.585; and GGACAGUAUAGUGGAGAUCTT against Fgf22, with 1.66.
Then GGGAAUUCACACUGUCUGGTT against Tmem176a, with -1.73; and “GGUCAUCAUGAGCCCAUGUTT against Olfr1341”, with -1.72; and GGAAUCAGAUACAAAGGAGTT against Sil1, with 0.265.
Then GGCUUAAGGUGAGAUAUUCTT against Sp9, with -0.524; and GGACGUGACCAUGAUGUCUTT against Oacyl, with -3.46 (active).
UGCCACUGCCAAAAAAUAATT against Tex18: the z-score is -0.838.
The figure for CGUGAAAUAGAUGAUACCUTT against Cdc5l is 0.625; for GGACAACACAUUUGUGCUCTT against Sh2b2 it is 0.209.
Then CCUAGUAAUGUCCAUUGUGTT against Endod1, with 0.0364; and GGAAUUUUCUUCAUUUGGATT against Pabpc5, with -0.878.
Then GCCACAACUCCAGAUGCCUTT against Olfr937, with -2.64 (active); and GGUCCUGGAAUCUCAAAAUTT against Entpd1, with -0.506.
Regarding GGCUCUUGAUACGAAUGUATT against Aadac, the z-score was -0.44.
For the sequence GCCAAUGCUUCCAUUACCATT against Abca17, the z-score is 0.141.
Take CCUAAGGUACCAUUUUAAATT against Clp1: the z-score is 0.225.
As to CCCAGAUACCUGGAAAACGTT against Fam189a1, the z-score is -2.17 (active).
For GGAUUCAUGAAAUAAGUCATT against Zfp426, the z-score was -0.603.
The figure for GGUUCUUUGGCUCUGUAUGTT against Atp5c1 is -0.64.
The figure for GCACAUAAAAUGCUCACUGTT against Rgr is -0.084; for GCUCGUUUGAUGCUGUCUCTT against Prkag1 it is -1.17.
The figure for GCCUCAUUAUGAGUUGGCATT against Olfr1419 is -2.51 (active); for GCUUAAUCAACUGGUACUATT against Olfr19 it is -1.7.
CGUAGACUCCAAGCUCAAUTT against Ddx54: the z-score is -1.31.
For the sequence GGAUUCGCCUUUUCUACCGTT against Hoxb2, the z-score is 0.929.
With GGCUUGCUGAUUAAAGAUGTT against Strbp, the z-score was -0.544.
Then GGAUACCAUCCUAGGCCUGTT against Ephx3, with -0.603.
Turning to GGUGAUCGUGGUGUGGAACTT against Extl2, the z-score was 0.941.
Then GGUACCUAUGCCAGUUUUGTT against Aqp12, with 2.89 (active); and GGAUCUUUUCCAAAGAAAUTT against Dusp10, with -0.409.
Then CGACAAGCUGUACCUCUACTT against Rfx5, with 3.41 (active); and GCUAGAGUAUGAGAACUUCTT against Cdc14b, with 0.233; and GCACUAAGUCCCAUGUGUCTT against Trim11, with -1.01.
Then GGACUUGAUUAUCUACACUTT against Stk24, with -2.24 (active).
Take CCAUUUCAGGCAUGAAGAATT against Tsga10: the z-score is -1.13.
Turning to GGUAAAAGACUAAAGAAGATT against Coch, the z-score was -0.485.
The figure for AAUGGCAUAGGUCCUAUUATT against Tcaim is -0.011.
The figure for GCAUCUCCCUUAUGUCUGUTT against Nubp2 is 2.12 (active).
The figure for GGAAGUGCUGCACAUACUATT against Bnc2 is -0.525.
In the case of CCUAAAGUCACAUCUAAGATT against Pum3, the z-score is 1.06.
Then GCAAAAACCUAUAGGAAAATT against Srpk2, with 2.27 (active); and GGCAGCUGAUCAGAAAUCATT against Gabrg3, with -1.13.
On to GGACUAGCAAGGCAAGUGATT against Dnase2b, for which the z-score is 1.32.
As for GCACGAGGAUUCAGAUAUCTT against Gusb, the z-score was -0.449.
Then CCCGGAAUGUUUAGUAUCGTT against Fermt1, with -1.25; and GCAGCUCCUUUAUACCCACTT against Mxra7, with -1.25.
The figure for GCAGUUACAGGAAAUCGAGTT against Cdr2 is -0.746.
Then GAAUAGAAGGGAAGAAAGUTT against Crb3, with -2.08 (active).
With GCGAACCCUAAGUAAGAAGTT against U2surp, the z-score was -0.989.
As for GCAGUAUGAGGUAAAUUAUTT against Amer3, the z-score was 1.05.
The figure for GGAAUACCACAUGCUUUUGTT against Ldah is -0.288.
The figure for GGUAAAUGAUCUGAAAAUGTT against Rps6ka6 is -0.46; for CCUGAGGUGUUUUACAUAUTT against Med20 it is 0.085.
Then CGAUUUUACCAACCGCUGCTT against Chtf18, with 0.702; and GGAUUCCAAUUUUAUUCCATT against Brca1, with 1.57.
Consider GGCCUUACCAAAUGGAAGUTT against Ifih1, for which the z-score is 2.89 (active).
The figure for CCCAUGAACCUUAUUUGAATT against Ino80c is -0.268; for GGCAGUGAUGUUUCUCUCGTT against Tmem198b it is 0.152.
Turning to CGGUCCUGAAUGAUCCUACTT against Gp2, the z-score is 0.969.
The figure for GCAGAGAGGAUAACUGACCTT against Slc25a44 is -0.723; for CCUACGUCAUUUCAGCACCTT against Hc it is 0.356.
As to GGGUCUGAUCACUUAUAUUTT against Lysmd3, the z-score was 2.02 (active).
The figure for GGCAAUGCACUUAUAACUCTT against Olfr118 is 0.389.
Then CCUGAUCUCAGCCUAUACUTT against Rapgef6, with -2.26 (active); and GGAAAUAAGCAGCGCAUGCTT against Ippk, with -1.27; and CCUCUUAUCUCGAACAUUATT against Dsn1, with 0.95.
Then “GGACUAAUUGGCCUCUGCUTT against Rpl22l1”, with 0.638; and “CCUUGUAGCUCUUUAUAAATT against Strn”, with 2.24 (active); and GCCAUGUUCUUUGCUCCCATT against Pigl, with -1.8.
As for GGAGUGAGACAAGUGUAUGTT against Sprr1a, the z-score is -0.0345.
Then GGACCUUAAGAGAUAUCAATT against Acsm4, with 2.9 (active); and GCAGUCAUUCAAGGUUCCUTT against Hmces, with -0.231; and GCGUUUCACGUACCUUCCUTT against Nfatc1, with 1.22.
Then GCCGACUUUAAUGACUGCUTT against Cmtm4, with 1.71; and GGUAUGCAACCUUGCCUUUTT against Coa3, with 0.945.
The figure for GGACACUGUACUCAAACCUTT against Cntnap5b is -2.86 (active).
In the case of CGAAAAUCUUCUGGCUCACTT against Llgl2, the z-score was -0.922.
The figure for GGGAGCUGUUAACCUCAUCTT against Mthfr is 3.34 (active).
Regarding GGCAGUCUCAGGUUAUCUCTT against Zfp445, the z-score is 0.406.
The figure for GGUUCAAUUCAAGUCUUUATT against Olfr195 is 0.339; for GGAAACGAGUUGGAGACAATT against Gtpbp1 it is -1.03.
